S2 tox = cell viability loss in ATXN counter-screen. 400,000 compounds, 0.49% hits. AID 651635. Potency, µM (top dose mostly 56.7 µM), usual class: cytotoxic. S2 cells (HEK-293 line with an ATXN2-luciferase reporter) viability, CellTiter-Fluor protease fluorescence, 24 h; note: nearly all actives have a fitted effect of over 40% in size
HepG2 viability = HepG2 cytotoxicity, counter-screen for TGF-b inhibitors; HepG2 CAGA-GFP viability, ATP luminescence, 18 h; Potency, µM (series often up to 46.1 µM), inactives show at the highest dose activity change, negative = cytotoxicity, usual class: cytotoxic; 410,000 compounds, 0.76% hits; AID 588856
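HepG2 CAGA-GFP cells (1000/well, DMEM with 1% FBS) received compound, then TGF-beta at 500 pg/mL final, and were incubated 18 hours at 37 degrees C. Viability was read by CellTiter-Glo luminescence. Media-only wells were set as complete cell-killing and DMSO as no toxicity.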
HT1080 IDH1KD tx = kills HT-1080 cells with IDH1 knockdown | HT-1080 IDH1 knockdown viability, ATP luminescence, 48 h | Potency, µM (series often up to 46.1 µM), for inactives: at the highest dose activity, negative = toxicity, hits mostly cytotoxic | 360,000 compounds, 2% hits;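 note: 0% = DMSO wells and -100% = cell-free medium wells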
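Assay cells: HT-1080 with IDH1 knockdown, 750 per well, RPMI/5% FBS. Exposure: 48 h at 37 °C following 2 h pre-incubation. Read: CellTiter-Glo luminescence; fitted concentration-response, curve class assigned.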
TGFb SMAD3 inh = blocks TGF-b signaling. HepG2 CAGA-GFP TGF-b/SMAD3 reporter, GFP fluorescence, 18 h; TGF-beta stimulated, 500 pg/mL final. 410,000 compounds, 1.2% hits. Potency, µM (series often up to 46.1 µM), for inactives: at the highest dose activity, negative = inhibition, hits mostly inhibitors; note: % is set by controls: 0 for no effect and ±100 for the full control effect; nearly all actives have a fitted effect of over 65% in size
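TGF-beta reporter screen: HEPG2 CAGA-GFP, 1% FBS, 500 pg/mL TGF-beta final, 18 h; per-cell GFP summed per well; curves fitted and categorized by class.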
ATXN2 expr inh = ATXN2 expression inhibition; HEK-293 ATXN2-luciferase reporter, luminescence, 24 h; Potency, µM (series often up to 57 µM), inactives show top-dose activity change, negative = inhibition, usual class: inhibitors; 360,000 compounds, 0.72% hits; note: % is set by controls: 0 for no effect and ±100 for the full control effect; nearly all actives have a fitted effect of over 55% in size
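ATXN2-luciferase reporter cells (luciferase flanked by upstream and downstream ATXN2 gene portions) were treated 24 h at 37 °C with compounds at up to 57 uM. SteadyGlo luminescence gave expression; GF-AFC fluorescence gave viability.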
HT1080NT lethal = kills 2HG-producing HT-1080-NT fibrosarcoma cells; HT-1080-NT fibrosarcoma viability, CellTiter-Glo ATP luminescence, 48 h; 360,000 compounds, 1.6% hits; AID 686970; Potency, µM (doses to about 46.1 µM), without a hit: at the highest dose activity, negative = less viability, hits mostly cytotoxic;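 note: NT is the 2HG producing partner of a matched IDH1 knockdown line; 0% = DMSO-treated cells and -100% = media-only wells without cells; nearly all actives have a fitted effect of over 55% in size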
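750 cells/well, RPMI + 5% FBS; 2 h settle, compound pin-transfer, 48 h at 37 degrees C. CellTiter-Glo 10 min RT, luminescence. Normalized to DMSO and media-only wells.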
* = called active by the depositor; i = inactive; ? = inconclusive; . = no result shown; ! = a repeat was not active; [ ] = remark or other dose. Sampled rows, rich in hits. Any-hit rate of the full collection: about 3.8%. Calls come from the whole dose curve; as a rule, active = well fitted curve in the direction sought with a large enough effect; inconclusive = small, poorly fitted or top-dose-only effect, or another doubt; inactive = no such curve, though single readings can be large; an effect the other way counts as inactive or inconclusive. Potency is the fitted concentration of half-maximal effect.

SMILES | S2 tox | HepG2 viability | HT1080 IDH1KD tx | TGFb SMAD3 inh | ATXN2 expr inh | HT1080NT lethal
Cc1cc(C)c(NC(=O)C(C)n2c(=O)c(C(F)(F)F)nc3ccccc32)c(C)c1 (stereo not drawn) | i | -15% | . | -25% | -19% | .
CC(=O)Nc1cccc(-c2ccnc3c2CC(C(=O)Nc2ccc(Cl)cc2)O3)c1 (stereo not drawn) | ? | -17% | 21µM* | 32% | ? | ?
O=C1CS(=O)(=O)N(Cc2cccc(F)c2)c2ccc(Br)cc21 | i | -1% | ? | ? | -15% | ?
CCCc1nnc(NC(=O)c2nc(S(=O)(=O)Cc3cccc(C)c3)ncc2Cl)s1 | . | -99% | ? | ? | ? | ?
CCc1ccc(-c2cn3c(n2)sc2cc(C(=O)NCCC4=CCCCC4)ccc23)cc1 | . | -39% | . | ? | . | .
CN(C)c1nc(CN2CCCCC2c2cccnc2)nc2ccccc12 (stereo not drawn) | i | . | . | . | . | .
O=C(CSc1nc2ccccc2c(=O)n1CCCN1CCOCC1)Nc1ccc(Br)cc1 | ? | -20% | 13µM* | -4% | ? | ?
C[C@@]12CCC=C[C@H]1[C@H](c1ccc3ccccc3c1Br)N(Cc1ccccc1)C2=O | 35µM* | -35% | ? | ? | ? | ?
COC(=O)[C@@]1(Cc2ccccc2)[C@@H]2C(=CC(=O)[C@H]2CC(=O)C(=O)N(C)C)CN1C(=O)c1ccccc1 | 20µM* | -51% | 21µM* | ? | 28µM* | 16µM*
COc1ccc2c(c1)C=C/C2=C/c1ccc(N(C)C)cc1 | . | -16% | . | 9% | . | .
CC(/C=N\NC(=O)Cn1c(C)nc2ccccc21)=C\c1ccccc1 | ? | -12% | 21µM* | -19% | ? | 8.2µM*
Cc1ccc(S(=O)(=O)NC(Cc2ccccc2)C(=O)NN)cc1 (stereo not drawn) | i | 5% | 0% | 13% | 1% | 11%
NCCCC(N)CC(=O)NCC1NC(=O)C(CO)NC(=O)C(N)CNC(=O)C(C2CCN=C(N)N2)NC(=O)C(=CNC(N)=O)NC1=O (stereo not drawn) | i[0.575 µM] | . | . | . | 12%[0.709 µM] | .
CC(=O)Nc1cccc(-c2cc(NC=O)c3ncc(-c4ccc(C(C)=O)cc4)n3c2)c1 | i | -2% | -6% | ? | -5% | 23µM*
Cc1ccccc1Cn1c(CN2CCC(C(=O)NCCN(C)C)CC2)cc2ccccc21 | . | 10µM* | . | 13µM* | . | .
CC(=O)Nc1ccc(-c2ccnc3c2CC(C(=O)NCC2CC2)O3)cc1 (stereo not drawn) | i | 5% | 16µM* | 6% | 10% | ?
COc1ccc(C(=O)c2c(C(F)(F)F)oc3c2C(=O)c2ccccc2C3=O)cc1 | 22µM* | 1.1µM* | 6.5µM* | ? | 32µM* | 7.3µM*
Cc1cnc(C)c(-c2ccc(O)c(CN3CCN(C=O)CC3)c2)n1 | i | . | . | . | . | .
O=C(Cc1ccc(F)cc1)NCCc1csc(-c2cccc(F)c2)n1 | i | -24% | . | -29% | -29% | .
O=C(c1ccoc1)N1CCOc2ccc(CN3CCC(Oc4cccnc4)CC3)cc2C1 | i | . | . | . | . | .
Cc1oc(-c2ccccc2F)nc1Cn1c(SCc2cccc(Cl)c2)nc2ccncc21 | . | -19% | . | 18µM* | . | .
O=C(CSCC(=O)NN=Cc1ccccc1O)NN=Cc1ccccc1O | ? | -10% | 21µM* | -21% | ? | ?
CC(=O)c1cccc(NC(=O)CCc2c(C)nc3c(c(C)nn3-c3ccccc3)c2C)c1 | ? | 2% | . | -4% | -29% | .
